# TDP1 cell CPT: growth inhibition of DT40 Tdp1-/-;hTDP1 cells with camptothecin (screen for TDP1 inhibitors); chicken DT40 Tdp1-/-;hTDP1 cells + 20 nM CPT, ATP luminescence, 48 h; Potency, µM (titrated, usually from 46.2 µM), actives largely listed as inhibitors; hit rate 12% among 420,000; further: nearly all actives have a fitted effect of over 55% in size
#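 Cell growth measured by CellTiter-Glo luminescence after a minimum 48 h, 37 C compound exposure with 20 nM CPT in Tdp1-knockout DT40 cells stably expressing hTDP1, seeded 400/well; qHTS titration format.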
# IL1B secr inh: inflammasome signaling inhibition, IL-1 beta readout | THP-1 LPS/ATP IL-1B secretion, AlphaLISA, 16 h; active compounds read low | hit rate 4.7% among 360,000 | activity change, % at 57.5 µM; in the data active means activity change below about -50%; inconclusive means mostly about -30% to -49%
#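 Secreted IL-1B measured by AlphaLISA bead assay after 16 h compound exposure of THP-1 cells; compounds (final up to 57.5 uM) added 1 h before LPS (250 ng/mL) and ATP (1.25 mM) stimulation; lower signal means less secretion.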
# Six1-Eya2 inh: inhibitors of human Six1/Eya2 interaction. AlphaScreen GST-Six1/His-Eya2 binding, biochemical; active compounds read low. Q15475+O00167. hit rate 0.56% among 360,000. activity change, % (concentration not given with the values); in the data active means activity change below about -65%; inconclusive means mostly about -30% to -63%
#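 Six1/Eya2 binding was read as AlphaScreen signal after compounds were pinned into GST-Six1 plus His-tagged Eya2 (5X stock 250/500 nM) in pH 8.0 Tris/NaCl/TCEP buffer, beads added, then incubated 1 h, 37 C, dark.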
# TDP1 cell noCPT: qHTS for Inhibitors of human tyrosyl-DNA phosphodiesterase 1 (TDP1): qHTS in cells in absence of CPT; AID 686978, 2013; hit rate 15% among 420,000; DT40 Tdp1-/- hTDP1 cells, no CPT, ATP luminescence, 48 h; Potency, µM (highest dose often 46.2 µM), actives largely listed as inhibitors; further: nearly all actives have a fitted effect of over 55% in size
#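 Camptothecin absent (DMSO only). Human TDP1-complemented DT40 knockout cells, 400 cells/well, 37 °C for minimum 48 hr; ATP measured via CellTiter-Glo, 30 min dark incubation, luminescence.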
# CtBP-E1A inh: CtBP/E1A binding inhibition. AlphaScreen GST-E1A/His-CtBP binding, 1536-well; active compounds read low. activity change, % (no concentration beside the values). hit rate 0.49% among 340,000; in the data active means activity change below about -65%; inconclusive means mostly about -30% to -63%
#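 Homogeneous bead-based format: GST-tagged E1A captured on glutathione donor beads, His-tagged CtBP on nickel acceptor beads; compounds precede bead addition by 2 h at 37 °C.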
# TDP1 block: TDP1 (human) enzyme inhibition | Potency, µM (series often up to 130 µM), most hits filed as inhibitors | hit rate 0.28% among 350,000 | recombinant TDP1, AlphaScreen DNA substrate cleavage; further: nearly all actives have a fitted effect of over 40% in size
# Target sequence (Q9NUW8 whole entry, looked up): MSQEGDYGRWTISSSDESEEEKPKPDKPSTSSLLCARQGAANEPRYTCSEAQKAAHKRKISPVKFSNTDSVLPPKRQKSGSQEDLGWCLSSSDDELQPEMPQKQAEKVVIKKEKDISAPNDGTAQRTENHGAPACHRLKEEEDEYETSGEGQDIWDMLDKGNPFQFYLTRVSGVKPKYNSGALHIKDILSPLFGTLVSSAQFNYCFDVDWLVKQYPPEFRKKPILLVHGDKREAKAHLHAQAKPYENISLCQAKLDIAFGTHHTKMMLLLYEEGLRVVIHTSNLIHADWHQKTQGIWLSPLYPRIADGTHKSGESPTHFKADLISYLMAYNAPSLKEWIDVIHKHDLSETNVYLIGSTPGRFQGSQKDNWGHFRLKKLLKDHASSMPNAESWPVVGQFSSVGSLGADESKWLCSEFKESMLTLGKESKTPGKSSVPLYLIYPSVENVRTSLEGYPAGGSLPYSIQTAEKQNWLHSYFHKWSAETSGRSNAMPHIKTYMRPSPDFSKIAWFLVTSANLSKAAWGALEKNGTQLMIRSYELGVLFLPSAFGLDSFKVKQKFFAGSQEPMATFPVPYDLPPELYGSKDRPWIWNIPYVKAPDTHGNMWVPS
#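 AlphaScreen read-out: signal falls as enzyme removes the 3' tyrosine-FITC from a 5'-biotinylated DNA oligo (15 nM, 5 min, RT). Enzyme was E. coli-made recombinant Tdp1 at 1 nM, exposed to compound for 15 min beforehand; beads 10 ug/ml, 10 min.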
# Numbers stand for hits; n = inactive; u = inconclusive; x = no result shown. Rows were chosen to be rich in hits. Some 18% of all compounds tested hit in one or more screens of this group. Unless noted, the call rests on the fitted dose curve; in most records, active means well fitted curve in the direction sought with a large enough effect; inconclusive means small, poorly fitted or top-dose-only effect, or another doubt; inactive means no such curve, though single readings can be large; an effect the other way counts as inactive or inconclusive.
SMILES,TDP1 cell CPT,IL1B secr inh,Six1-Eya2 inh,TDP1 cell noCPT,CtBP-E1A inh,TDP1 block
CC(C)C(OC(=O)c1nsc(Cl)c1Cl)C(=O)NCc1ccccc1 (centres undefined),n,n,n,n,n,n
CCCCCCCCCCCCCC[n+]1ccc(C)cc1,0.42µM,x,x,0.38µM,x,x
CC(Cc1ccccc1)C(=O)Nc1ccccc1 (centres undefined),n,n,n,n,n,n
O=C(CN1C(=O)NC2(CCCCC2)C1=O)N1CCN(S(=O)(=O)c2cccc(F)c2)CC1,n,n,n,n,n,n
COc1ccccc1/C=N/NC(=O)CC(=O)NCc1ccccc1,n,-51.1,n,n,n,n
CCc1ccc(NC(=S)N(Cc2ccccc2)Cc2ccccn2)cc1,12µM,-60,n,4.6µM,n,n
COc1ccc(-c2nc3c(C)cc(Br)cn3c2Cc2ccccc2)cc1OC,7.31µM,n,n,6.51µM,n,x
CC(=O)Nc1ccc(S(=O)(=O)NC(CC(=O)N(C)Cc2ccccc2)C(C)C)cc1 (centres undefined),12µM,n,n,23µM,n,n
CSc1nsc(N/N=C/c2ccc3c(c2)OCO3)c1C#N,n,n,n,n,n,n
O=C(Nc1ccc([N+](=O)[O-])cc1)Nc1ccc(Cl)cc1F,2.59µM,-92.7,n,1.64µM,n,n
C[C@H](CO)N1C[C@H](C)[C@@H](CN(C)Cc2ccc(C(=O)O)cc2)Oc2ncc(Br)cc2C1=O,n,n,n,n,n,x
COc1ccc(S(=O)(=O)N2CCN(Cc3ccc(Cl)cc3)CC2)cc1,u,-65,n,u,n,n
Cc1ccc(NC(=O)Cn2cc(C(=O)c3cccs3)c3ccccc32)cc1C,u,x,x,u,x,n
Cc1ccc(N2NC(=O)/C(=C/c3ccc(-c4ccc(Cl)c(C(=O)O)c4)o3)C2=O)cc1,n,n,n,n,n,n
CN(Cc1ccccc1)Cc1cc(=O)oc2ccccc12,u,n,n,u,n,x
COc1ccc(NC(=O)C2=C(C)Nc3nc(SC)nn3C2c2cc(OC)ccc2OC)cc1 (centres undefined),n,x,x,n,x,n
Cc1cccc[n+]1CC(=O)c1ccc(Cl)cc1,n,n,n,n,x,x
CCOC(=O)C1CCCN(C(=O)c2ccc3c(=O)n(Cc4ccccc4OC)c(=S)[nH]c3c2)C1 (centres undefined),u,n,n,18.4µM,n,n
CCS(=O)(=O)c1ncc(Cl)c(C(=O)Nc2ccc(S(=O)(=O)N3CCC(C)CC3)cc2)n1,1.84µM,-103.9,n,2.59µM,n,n
O=C(NC1CCN(Cc2ccccc2)CC1)c1ccc(CS(=O)c2ccccc2Cl)o1 (centres undefined),u,n,n,u,n,x
Cc1ccc(C(=O)NCCNS(=O)(=O)c2ccccc2)cn1,n,n,n,n,n,n
NC(=O)CSc1nc2ccccc2nc1SCC(N)=O,n,n,n,n,n,n
COc1ccc(N2C(=O)CC(Sc3nccc(C)n3)C2=O)cc1 (centres undefined),n,n,n,n,n,n
CC(C)Nc1nc(Nc2ccc(Cl)cc2F)c2sccc2n1,21µM,n,n,21µM,n,x
COc1ccc(CN2CCCN(S(=O)(=O)c3ccc(Br)cc3)CC2)cc1,u,-71,n,18µM,n,x
CN(C)c1ccc(CNC(=O)CCCN2C(=O)c3cccnc3Oc3ccc(Cl)cc32)cc1,18.4µM,x,x,u,x,n
Cc1ccc(C)c2[nH]c(=O)c(CN(CCCN(C)C)C(=O)NCc3ccccc3)cc12,u,u,n,23µM,n,n
COc1cccc(NC(=O)c2ccnc(N3CCC(C(=O)NCc4cc(OC)ccc4OC)CC3)c2)c1,23.1µM,n,n,16.4µM,n,n

# Source: PubChem
